Laboratory results as given in PubChem BioAssay AID1159580 (chemical genetic matrix, 2015).
Screen size: about 5,500 compounds; about 2,000 (36%) were called active. About 18% were inconclusive and are not listed. No stated cut-off is given here; in the data, active means normalized growth mostly below about 0.91 (no sharp cut-off); inconclusive means no clear call, values can overlap the other calls; inactive means mostly above about 0.92. Some of the results follow.

Test: chemical genetic growth profiling, strain panel (AID 1159580);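 further: tested at 20 µM; growth read once vehicle control cultures reached saturation at 30 °C; 1 = growth at the plate median or of vehicle wells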
Details: S. cerevisiae deletion strains, growth OD

Measured: normalized growth

O=c1[nH]c2cccnc2[nH]c1=O
inactive: locus YAL013W, strain DEP1, stronger effect = lower value 0.999 | locus YBR229C, strain ROT2, stronger effect = lower value 1.02 | locus YDL101C, strain DUN1, stronger effect = lower value 1.01 | locus YDR150W, strain NUM1, stronger effect = lower value 0.995 | locus YEL061C, strain CIN8, stronger effect = lower value 1 | locus YGR078C, strain PAC10, stronger effect = lower value 1.01 | locus YGR229C, strain SMI1, stronger effect = lower value 0.997 | locus YHR030C, strain SLT2, stronger effect = lower value 1.03 | locus YHR087W, strain rtc3, stronger effect = lower value 1 | locus YJL187C, strain SWE1, stronger effect = lower value 0.992 | locus YJR043C, strain POL32, stronger effect = lower value 1.01 | locus YJR075W, strain HOC1, stronger effect = lower value 0.969 | locus YKL190W, strain CNB1, stronger effect = lower value 0.995 | locus YLR039C, strain RIC1, stronger effect = lower value 1 | locus YLR058C, strain SHM2 (second series), stronger effect = lower value 1 | locus YLR085C, strain ARP6, stronger effect = lower value 1.01 | locus YLR262C, strain YPT6, stronger effect = lower value 0.979 | locus YML094W, strain GIM5, stronger effect = lower value 1.02 | locus YMR219W, strain ESC1, stronger effect = lower value 1.03 | locus YMR263W, strain SAP30, stronger effect = lower value 1.01 | locus YNL153C, strain GIM3, stronger effect = lower value 1.04 | locus YNL298W, strain CLA4 (second series), stronger effect = lower value 1.04 | locus YNL322C, strain KRE1, stronger effect = lower value 0.998 | locus YNR030W, strain Alg12, stronger effect = lower value 1.01 | locus YPL055C, strain LGE1, stronger effect = lower value 0.965 | locus YPL241C, strain CIN2, stronger effect = lower value 1.01 | locus YPR135W, strain CTF4, stronger effect = lower value 1.06
